Screening results (PubChem)
Tau fil binding – binds recombinant human tau filaments; P10636; recombinant tau filaments, thioflavin S fluorescence, 15 h; filaments grown with octadecylsulfate alongside compound; Potency, µM (top dose mostly 57.1 µM); 71,000 tested, 2% active;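 note: actives lower thioflavin S fluorescence by blocking filaments or displacing dye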
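Thioflavine S fluorescence (ex 450, em 510 nm) reports filaments formed from 1 uM human tau plus 30 uM ODS over 15 h at 37 C (10 mM HEPES pH 7.4, 100 mM NaCl, 5 mM DTT); compounds displacing dye or blocking filaments lower signal.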
p53ts 32C tox – kills p53ts cells at the permissive temperature | Potency, µM (doses to about 46.1 µM), most hits filed as cytotoxic | 130,000 tested, 0.93% active | AID 924 | H1299-p53A138V at 32C, ATP luminescence viability, 24 h; note: nearly all actives have a fitted effect of over 55% in size
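Cells: H1299 p53ts (A138V), 600/well, pre-incubated 16–30 h at 37C. Cpd up to 46 uM, 24 h, 32C. Readout: ATPlite luminescence, 20 min RT. Normalization: DMSO vs tamoxifen 100 uM. AC50 by Hill equation.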
p53ts 39C tox – kills p53ts cells at the nonpermissive temperature. H1299-p53A138V viability at 39C, ATP luminescence, 24 h. Potency, µM (doses to about 46.1 µM), hits mostly cytotoxic. 130,000 tested, 1.5% active. AID 902; note: nearly all actives have a fitted effect of over 55% in size
Luciferase inh – inhibitors of firefly luciferase; P08659; Potency, µM (highest dose often 57.1 µM), usual class: inhibitors; purified firefly luciferase, luminescence, 8 min; AID 411; 72,000 tested, 2.2% active; note: nearly all actives have a fitted effect of over 40% in size
Target sequence (P08659 whole entry, looked up): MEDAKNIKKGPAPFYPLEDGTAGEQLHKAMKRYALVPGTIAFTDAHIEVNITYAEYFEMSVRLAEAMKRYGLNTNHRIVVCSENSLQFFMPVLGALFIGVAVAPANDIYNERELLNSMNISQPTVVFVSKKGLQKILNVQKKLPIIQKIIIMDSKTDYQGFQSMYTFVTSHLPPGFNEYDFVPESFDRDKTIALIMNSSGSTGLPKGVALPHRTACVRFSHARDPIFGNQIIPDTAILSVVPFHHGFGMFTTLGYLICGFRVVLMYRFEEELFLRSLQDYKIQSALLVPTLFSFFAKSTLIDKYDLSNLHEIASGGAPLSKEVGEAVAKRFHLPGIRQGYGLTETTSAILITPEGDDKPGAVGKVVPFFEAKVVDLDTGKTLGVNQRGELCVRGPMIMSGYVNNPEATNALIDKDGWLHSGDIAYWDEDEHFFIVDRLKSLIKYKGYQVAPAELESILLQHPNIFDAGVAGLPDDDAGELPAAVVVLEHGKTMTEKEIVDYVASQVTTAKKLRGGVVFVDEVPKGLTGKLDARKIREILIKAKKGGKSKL
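Here, luciferase activity is measured as luminescence following an 8 min room-temperature reaction at 10 uM ATP, pH 7.2. Every library sample is titrated.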
Imprint erasure – genomic imprint erasure induction. mouse ES Peg3-LacZ reporter, beta-gal luminescence, 40 h. 110,000 tested, 0.02% active. Potency, µM (highest dose often 60.7 µM), hits mostly activators. AID 1948
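Each well holds 300 Peg3LacZ-Neo (maternal) female ES cells incubated 40 h at 37C, 5% CO2. LacZ is measured by BetaGlo luminescence, with AC50 and maximum efficacy derived from dose-response curves.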
Large screens that a line does not name were inactive; ! = repeats disagree. An excerpt weighted towards active compounds, which were near 3.4% of everything screened. Calls come from the whole dose curve; as a rule, active = well fitted curve in the direction sought with a large enough effect; inconclusive = small, poorly fitted or top-dose-only effect, or another doubt; inactive = no such curve, though single readings can be large; an effect the other way counts as inactive or inconclusive.

CC1Cc2cc(S(=O)(=O)CCC(=O)Nc3ccc(Cl)cc3F)ccc2N1C(=O)C1CC1 (configuration not stated)	none (no result: Tau fil binding, Luciferase inh)
Cc1ccc2c(c1)N(C(=O)N1CCC(C(=O)NC3CCCCCC3)CC1)CC(C)O2 (configuration not stated)	none (no result: Tau fil binding, Luciferase inh)
c1ccc2c[n+](CCCC[n+]3ccc4ccccc4c3)ccc2c1	Tau fil binding 3.2µM
CCOc1ccc2nc(-c3ccccc3)[nH]c2c1	p53ts 32C tox 6.31µM, p53ts 39C tox 5.01µM, Luciferase inh 3.16µM
CCCOc1ccc(C2c3c(oc4cc(C)c(C)cc4c3=O)C(=O)N2CCCN(C)C)cc1 (configuration not stated)	Tau fil binding inconclusive
Cc1ccc(Cn2c(SCC(=O)NCc3ccccc3)nc3ccsc3c2=O)cc1	p53ts 39C tox 15.8µM (no result: Tau fil binding, Luciferase inh)
COc1cccc(NC(=O)CSc2nnc3scc(-c4ccc(Cl)cc4)n23)c1	none (no result: Tau fil binding, Luciferase inh)
CN1CCN(Cc2ccc(-c3ccc(Cl)cc3)o2)CC1	none
Cc1cccc(N2CCN(CCCNc3ncnc4onc(-c5ccc(Cl)cc5)c34)CC2C)c1 (configuration not stated)	none (no result: Tau fil binding, Luciferase inh)
O=C(Nc1nc(-c2ccc(Cl)s2)cs1)c1ccncc1	Tau fil binding 25.1µM
CCOc1ccccc1NC(=O)c1nn(C)c2c1CSc1ccccc1-2	p53ts 39C tox 15.8µM (no result: Tau fil binding, Luciferase inh)
O=C(/C=C/Nc1ccc(F)cc1)c1ccco1	p53ts 32C tox 7.9µM, p53ts 39C tox 13µM, Luciferase inh 3.2µM
CCc1cc2cc(C(=O)Nc3ccccc3F)sc2s1	Luciferase inh 5µM
CN(C)c1nc(-c2cccc(C#N)c2)nc2ccccc12	none
O=C(Nc1nc2c(s1)CCCC2)c1ccc(Br)o1	p53ts 32C tox inconclusive, p53ts 39C tox inconclusive, Luciferase inh 6.3µM
C=CCc1ccccc1OCCSc1nc(-c2ccc(C(C)(C)C)cc2)nc2cc(=O)[nH]n12	p53ts 32C tox inconclusive, p53ts 39C tox 10µM (no result: Tau fil binding, Luciferase inh)
CCN1C(C(=O)c2ccccc2)=C(OC(=O)c2ccccc2OC)c2ccccc2S1(=O)=O	p53ts 32C tox inconclusive, p53ts 39C tox 10µM (no result: Tau fil binding, Luciferase inh)
Nc1ccc(-c2cc(N)n(-c3ccccc3)n2)cc1	Tau fil binding inconclusive (no result: Imprint erasure)
N#CC(=NCCO)C1=C(O)c2ccccc2C1=O	p53ts 32C tox inconclusive
Cc1noc(C)c1-c1nc(Nc2ccc(F)cc2)c2ccccc2n1	none
Cc1cc2oc3c(c(=O)c2cc1C)C(c1ccc(F)cc1)N(CCCN1CCOCC1)C3=O (configuration not stated)	Tau fil binding 20µM
Cc1ccc(-c2noc(CNC(=O)c3ccc(C)c(Cl)c3)n2)cc1	none (no result: Tau fil binding, Luciferase inh)
CC1(c2ccccn2)Nc2ccccc2-c2nc3ccccc3n21 (configuration not stated)	none
Cc1cc2ncc(-c3ccc(Cl)cc3)c(N)n2n1	p53ts 32C tox inconclusive, p53ts 39C tox inconclusive, Luciferase inh 13µM
COc1cc(/C=C(\C#N)c2nc3ccccc3[nH]2)ccc1OCc1cccc(C(F)(F)F)c1	p53ts 32C tox 13µM, p53ts 39C tox 3.2µM (no result: Tau fil binding, Luciferase inh)
COc1cc(OC)cc(C(=O)Nc2cccc(N3CCCC3)c2)c1	Tau fil binding 10µM
COc1ccc(CN(C(=O)Nc2cc(C)ccc2C)C2CCN(C(C)=O)CC2)cc1	none (no result: Tau fil binding, p53ts 39C tox, Luciferase inh, Imprint erasure)
N/C(=N\O)c1cn([C@@H]2O[C@@H](CO)[C@H](O)[C@@H]2O)c2ncnc(NO)c12	p53ts 32C tox 2µM, p53ts 39C tox 1µM
Fc1ccc(Nc2ccnc(-c3ccoc3)n2)cc1	Tau fil binding 13µM
Cc1oc(/N=C/c2cccc3ccccc23)c(C#N)c1C	Tau fil binding 0.79µM
CCCn1cnc2c(c1=O)c1nc3ccccc3nc1n2CCC1=CCCCC1	none
Cc1ccc(O)c(C(=O)c2cnc3c(c2)CN(CCC(C)C)C(=O)N3)c1	none
COc1cc(/C=C\C(=O)N2CCC=CC2=O)cc(OC)c1OC	p53ts 32C tox 6.31µM, p53ts 39C tox 6.31µM
Cc1ccc(-n2nc(-c3ccc(N)cc3)cc2N)cc1	Tau fil binding 7.94µM
CCc1ccc2c(c1)c(=O)c(S(=O)(=O)c1ccccc1)cn2CC(=O)Nc1ccc(OC)cc1	none (no result: Tau fil binding, Luciferase inh)
CNc1oc(Cc2cccc3ccccc23)nc1C#N	none
CCOC(=O)c1cc(-c2ccc3c(c2)OCCO3)nc2c1c(C)nn2CCC#N	none
CCOCCCn1c(C)nc2c(c1=O)c1nc3ccccc3nc1n2CCC1=CCCCC1	Tau fil binding 1.58µM
